Test results: ChEMBL document CHEMBL3988442, “University of Dundee, Small-Polar-MMV Screening Library” (2021)
Out of some 38,000 compounds screened, about 1,200 (3.2%) showed an effect of 50% or more. The median lay at about -58%. This is one part of a sample in which strong results are shown more often than they occur.

system: Plasmodium falciparum; test: Calibr Malaria Delayed Death Assay SOP; assay type: functional, organism-based; set-up: scale not given: in the data most compounds retested in dose-response had high values; details: concentration 4.99e-06 (unit not given; other assays of the set use mol/L)

| SMILES | Percent Effect [%] |
| --- | --- |
| Cc1cc(F)c(S(=O)(=O)NCCCN2CCC(O)CC2)cc1F | -91.17 |
| Cc1nc(C)n(CC2CCCCN2c2ncnc3ccsc23)n1 (stereo not given) | -49.26 |
| COc1cc(CN2CCCC23CCN(c2ccccn2)CC3)ccc1F | 1.862 |
| CSc1ccc(CN(CCO)C(=O)CCc2ccc(O)cc2)cc1 | -83.46 |
| Cc1ccc(O)c(CNCC(C)c2nc3ccccc3o2)n1 (stereo not given) | 62.12 |
| COc1ccc(CN2CCC3(CC2)CN(c2ccccn2)CCO3)cc1.O=C(O)C(F)(F)F.O=C(O)C(F)(F)F | 60.62 |
| COc1ccccc1CC(C)CC(=O)NC(C)C (stereo not given) | -116.6 |
| O=C(NCCc1c[nH]c2ccc(F)cc12)C1(n2cnnn2)CCCCC1 | 0.821 |
| COc1ccc(CCC(=O)NCc2cc(C)on2)cc1 | -56.8 |
| COCC(=O)N1C[C@H](N(C)Cc2cncnc2)[C@H]2OCCC[C@H]21 | -24 |
| COCCc1noc(C2CCCN(c3nc(N)nc4c3CCCC4)C2)n1 (stereo not given) | -100.3 |
| CN(Cc1ccco1)[C@@H]1CN(Cc2ccoc2)C[C@@H]2CCCO[C@@H]21 | 59.2 |
| NC(=O)CCNC(=O)NCC1(c2ccccc2Cl)CCC1 | -18.8 |
| Cc1ccc(C)c(OC2CCN(C(=O)NCC(=O)N3CCCC3)CC2)c1 | -83.87 |
| O=C1CC(c2ccc(O)cc2)c2sc(C(=O)O)c(-c3ccccc3)c2N1 (stereo not given) | -164.8 |
| CSCc1cc(F)ccc1CNCc1ccncc1 | -80.12 |
| CC(C(=O)Nc1cccc(Cl)c1)N1CCN(Cc2ncc[nH]2)CC1 (stereo not given) | 12.72 |
| CCC(Nc1nc(CCN)nc2ccccc12)c1cccs1 (stereo not given) | 62.16 |

| SMILES | Percent Effect [%] |
| --- | --- |
| C[C@@H]1CN(C2(C(=O)N3CCSCC3)Cc3ccccc3C2)C[C@H](C)O1 | -246.9 |
| Cc1nnc2n1CCN(CCCS(=O)(=O)c1ccccc1)C2 | -71.81 |
| COc1ccc(Cl)cc1CN(C)C(=O)CN1C(=O)OC[C@@H]1C(C)C | -43.68 |
| CN(Cc1nnc(C2CC2)n1C)S(=O)(=O)c1ccccc1F | -15.64 |
| CC(C)Oc1cccc(CN2CCC(C(C)N3CCOCC3)CC2)c1 (stereo not given) | 55.35 |
| Cc1cnn(CCCNCc2csc(COc3ccccc3)n2)c1 | 70.2 |
| Cc1ccc(Cn2c(=O)[nH]c3csnc3c2=O)cc1 | -6.005 |
| O=C(NCCc1ccccn1)C1=NN(c2ccccc2)C(=O)CN1 | -38.96 |
| CNCC(=O)N1CCCC1c1cncc(Oc2ccc(F)cc2)n1.Cl (stereo not given) | 68.33 |
| NC1CCCN(Cc2cccc(C(F)(F)F)c2)C1=O (stereo not given) | -34.65 |
| OC(CN1CCOCC1)c1cc(Cl)ccc1Cl (stereo not given) | -41.91 |
| CN(CCc1ccccn1)Cc1nccn1Cc1ccccc1 | 56 |
| COC(=O)c1ccc(C2CC(=O)Nc3c2cnn3C)cc1 (stereo not given) | -67.54 |
| COCCC(=O)N(Cc1ccccn1)Cc1ccccc1C | -111.9 |
| O=C(NCCc1csc(-c2ncccn2)n1)c1cnn2c1CCCC2 | -31.93 |
| CN(C)[C@@H]1CCN(S(C)(=O)=O)[C@H]1Cc1ccccc1 | 16.37 |
| O=S(=O)(NCC1CCOC1)N1CCc2ccccc2C1 (stereo not given) | -79.01 |
